High-throughput results as filed in PubChem BioAssay.
In the library only some 2.8% were active in any assay of this set; here they are far more common.
PP5 primary = blocks human protein phosphatase 5 activity; P53041; purified PP5c, OMFP substrate fluorescence; inhibition, % at 6.7 µM; 0.18% of 320,000 active;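 active means inhibition above the campaign's mean inhibition across all tested compounds plus 3 SD, cut at about 9.5% in these data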;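 further: 0% = DMSO only and 100% = 100 µM cantharidin control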
Rev-erbA mod = Rev-erb alpha (human) modulation. Rev-erbα–FITC-DNA binding, fluorescence polarization, 90 min. 0.79% of 370,000 active. activity, % at 10 µM. P20393;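 active means activity above about 14%, limit read from the data; passing the limit was not always enough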;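 further: 0% = DMSO wells with 35 nM protein and 100% = DMSO wells with 750 nM protein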
PG9 Ab binder = small molecules binding HIV-1 gp120 antibody PG9; TR-FRET gp120-PG9 antibody binding; inhibition, % at 6.7 µM; AID 624416; 0.43% of 360,000 active; in the data active means inhibition above about 8.5%
JMJD2C inh = blocks human GASC-1 demethylase activity. GST-JMJD2C(1-420) H3K9me3 demethylation, DELFIA europium. inhibition, % at 2.35 µM. 0.069% of 330,000 active;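 active means more than half of a compound's replicate wells show inhibition beyond 50%, single wells judged on their own value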;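 further: signal counts dimethyl H3K9 product captured on neutravidin plate; 0% = median of DMSO wells and 100% = 0.3 times that DMSO median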
PP1 counter = counter-screen for PP5 inhibitors: inhibitors of human PP1-alpha | purified PP1alpha, OMFP fluorescence | inhibition, % at 6.7 µM | 0.9% of 320,000 active | AID 2235;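 active means inhibition above the mean inhibition of all tested compounds plus 3 SD, computed separately for each screening campaign, cut at about 15% in these data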
proKLK7 act = activators of human kallikrein-7 zymogen; P49862; purified proKLK7, EDANS-DABCYL substrate fluorescence; 100% is mature enzyme control, 0% vehicle; activation, % at 7 µM; 0.9% of 370,000 active;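 active means activation above the mean of all tested compounds plus 3 SD, computed per campaign excluding outliers beyond control limits, cut at about 13% in these data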
Target sequence (P49862 whole entry, looked up): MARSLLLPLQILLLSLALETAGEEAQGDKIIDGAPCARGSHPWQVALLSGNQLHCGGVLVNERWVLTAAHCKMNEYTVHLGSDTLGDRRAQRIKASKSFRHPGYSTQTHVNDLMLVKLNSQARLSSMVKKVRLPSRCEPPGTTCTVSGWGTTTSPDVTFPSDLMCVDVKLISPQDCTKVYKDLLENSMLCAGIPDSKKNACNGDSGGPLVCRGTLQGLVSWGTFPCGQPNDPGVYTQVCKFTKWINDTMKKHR
PG9 bind confirm = confirmation of small molecules binding HIV-1 gp120 antibody PG9. 90% of 1,500 active. shares compounds with PG9 Ab binder. inhibition, % at 6.7 µM. TR-FRET PG9 antibody binding, biochemical; in the data active means inhibition above about 9%
PGV04 Ab binding = counter-screen for PG9 binders: binding control antibody PGV04; TR-FRET PGV04 antibody-gp120 binding, biochemical; AID 651604; 95% of 1,500 active; shares compounds with PG9 Ab binder; inhibition, % at 6.7 µM; in the data active means inhibition above about 9.5%
proKLK7 act conf = confirmation of human kallikrein-7 zymogen activators. 68% of 3,200 active. activation, % at 7 µM. shares compounds with proKLK7 act. purified proKLK7, EDANS-DABCYL substrate fluorescence; scaled: vehicle 0, mature enzyme 100. AID 686949;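 active means activation, as change over the incubation, above the mean of all tested compounds plus 3 SD, cut at about 13% in these data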
EDANS interfere = fluorescence interference counter-screen for KLK7 activators. shares compounds with proKLK7 act. EDANS-DABCYL substrate fluorescence interference, no enzyme, 4 h; solvent 0%, active enzyme control 100%. activation, % at 7 µM. 80% of 3,200 active. AID 686952;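 active means activation above the all-compound mean plus 3 SD, ignoring values outside control-based bounds, cut at about 4.8% in these data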;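 further: value is the 4 h activation minus the activation read at time zero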
NR1D1 mod conf = confirmation of modulators of human Rev-erb alpha DNA binding; AID 1259319; shares compounds with Rev-erbA mod; Rev-erb alpha FITC-DNA binding, fluorescence polarization, 90 min; 61% of 3,000 active; activation, % at 25 µM;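 active means activation at or above a set limit, or at least 3 SD above the negative control mean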;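 further: 0% = 35 nM protein with DMSO and 100% = 750 nM protein high control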
RORg counter = counter-screen for Rev-erb alpha modulators: RORgamma DNA binding; shares compounds with Rev-erbA mod; purified RORgamma protein-FITC-DNA binding, fluorescence polarization; IC50, µM; 8% of 910 active;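 active means Compounds whose fitted half-maximal concentration for disrupting protein-DNA binding is below 10 micromolar; the record names Rev-erb in its text, so the target is in doubt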
Numbers without * were called inactive; ? = inconclusive; · = no result given.

SMILES	PP5 primary	Rev-erbA mod	PG9 Ab binder	JMJD2C inh	PP1 counter	proKLK7 act	PG9 bind confirm	PGV04 Ab binding	NR1D1 mod conf	others
O=C1NC(=Nc2cccc(O)c2)S/C1=C\c1cccnc1	-3	-3	-2	13	0	0	·	·	·
NC(=O)CC(NC(=O)c1ccc(Br)cc1)c1ccc(NCc2ccc(F)c(F)c2)c([N+](=O)[O-])c1 (stereo not drawn)	1	6	-1	-5	12	0	·	·	·
CC(C)CNC(=O)OCc1cn(Cc2c(F)cccc2F)nn1	·	7	·	·	·	0	·	·	·
CCC(Oc1ccccc1)C(=O)NC1C(=O)N2C1SC(C)(C)C2C(=O)O (stereo not drawn)	2	3	0	-14	1	0	·	·	·
O=c1c2ccccc2c(C=Nc2ccc(S(=O)(=O)N3CCCCC3)cc2)c(O)n1-c1ccc(Cl)cn1	3	-4	-1	-1	2	2	·	·	·
Cc1cc(NC(=O)CSc2cc(C)c3ccccc3n2)no1	·	23*	13*	-2	·	0	16*	42*	4
CCc1ccc(NC(=O)CSc2nnc(-c3n[nH]c4ccccc34)n2-c2ccccc2)cc1	3	34*	9.8*	-5	5	0	15*	24*	38*	RORg counter=>40
NC(=O)C1CSSCCC(=O)NC(CCCCN=C(N)N)C(=O)NCC(=O)NC(CC(=O)O)C(=O)NC(Cc2c[nH]c3ccccc23)C(=O)N2CCCC2C(=O)N1 (stereo not drawn)	·	-1	·	·	·	·	·	·	·
CCOC(=O)/C(C#N)=C/c1cc2ccccc2nc1N1CCCCC1	-2	43*	27*	6	3	1	25*	30*	43*	RORg counter=>40
COc1ccc(-c2cc(C(F)(F)F)nc(SCC(=O)NCc3cccs3)n2)cc1	0	22	13*	7	0	0	8	9	·
CCc1sc(C(=O)Nc2nc(-c3ccccn3)cs2)cc1C	·	·	·	-1	·	·	·	·	·
Clc1cccc(CSc2ccc(-c3ccco3)nn2)c1	0	0	0	-5	0	0	·	·	·
CC(=O)c1ccc(N2CCN(S(=O)(=O)c3ccc4c(c3)NC(=O)CO4)CC2)cc1	2	38*	22*	-3	-3	0	28*	39*	22*
CCOC(=O)Nc1ccc2c(COC(=O)CNS(=O)(=O)c3cccc(Br)c3)cc(=O)oc2c1	1	76*	39*	14	2	15*	32*	37*	43*	proKLK7 act conf=30*;EDANS interfere=34*
Cc1sc2ncnc(N3CCC(C(=O)Nc4nnc(CC(C)C)s4)CC3)c2c1C	2	17*	14*	12	-3	0	42*	54*	12
Nc1[nH]c(C(=O)c2ccccc2)c(-c2ccccn2)c1C(=O)c1c[nH]c2ccc(Br)cc12	·	2	·	·	·	·	·	·	·
CCOc1ccc(-n2c(SCC(=O)c3ccc4ccccc4c3)nnc2-c2ccco2)cc1	·	-4	·	·	·	0	·	·	·
COC(=O)c1ccc(CSc2ncnc3c2oc2ccccc23)o1	1	147*	15*	?	-2	0	43*	80*	144*	RORg counter=>40
CCOC(=O)CSc1nc2cc3c(cc2cc1C#N)OCO3	-2	66*	49*	·	7	5	44*	62*	36*	RORg counter=>40
O=C(CSc1nnc(-c2ccc(Cl)cc2)n1-c1ccccc1)Nc1ccc2c(c1)OCCO2	·	3	·	·	·	0	·	·	·
Cc1ccc2ccccc2[n+]1CCCS(=O)(=O)[O-]	1	-3	-2	3	-2	0	·	·	·
